High-throughput results (PubChem BioAssay)
SARS PLpro yeast: inhibitors of SARS-CoV papain-like protease in yeast; Potency, µM (top dose mostly 32.9 µM), for inactives: top-dose activity, positive = growth rescue, actives largely listed as activators; S. cerevisiae expressing SARS-CoV PLpro, growth rescue; 0.19% of 330,000 active; calls by dose curve; further: 0% is about no effect; nearly all actives have a fitted effect of over 55% in size
Giardia FBPA inh: blocks Giardia fructose-bisphosphate aldolase activity; A8B2U2; 0.71% of 290,000 active; purified Giardia FBPA; Potency, µM (top dose mostly 59.6 µM), inactives show top-dose activity, negative = inhibition, most hits filed as inhibitors; further: on the % scale 0 is the no-effect control and ±100 the full control effect; nearly all actives have a fitted effect of over 55% in size
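40 nM FBPA preincubated 10 min at RT with compound (up to 57.5 uM final), then substrate plus GAPDH/TPI/NAD/arsenate coupling and diaphorase/resazurin added. Fluorescence read after 20 min at RT, 525/598 nm.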
AmpC no deterg: AmpC beta-lactamase inhibition without detergent. AmpC nitrocefin hydrolysis, absorbance 480 nm, 0.0001% Triton. Potency, µM (highest dose often 57.1 µM), without a hit: at the highest dose activity change, negative = inhibition, actives largely listed as inhibitors. 0.52% of 330,000 active. AID 485341;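 further: plate controls were no compound for no effect and no enzyme for full effect; nearly all actives have a fitted effect of over 20% in size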
Target sequence (P00811 whole entry, looked up): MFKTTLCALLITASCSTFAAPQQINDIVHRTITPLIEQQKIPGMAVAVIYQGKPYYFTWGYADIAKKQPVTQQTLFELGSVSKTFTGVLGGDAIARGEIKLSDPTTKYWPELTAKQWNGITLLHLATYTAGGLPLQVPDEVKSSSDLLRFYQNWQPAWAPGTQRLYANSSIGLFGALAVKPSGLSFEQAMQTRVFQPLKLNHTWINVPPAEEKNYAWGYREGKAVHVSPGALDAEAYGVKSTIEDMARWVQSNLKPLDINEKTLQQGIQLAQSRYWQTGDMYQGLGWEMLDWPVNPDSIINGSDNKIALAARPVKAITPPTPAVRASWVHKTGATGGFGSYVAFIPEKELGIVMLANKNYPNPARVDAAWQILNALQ
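AmpC (5.3 nM in the dispensed reagent) in 20 mM phosphate pH 7.0 with 0.01% (detergent screen) or 0.0001% Triton X-100 was preincubated with compounds for 15 min at room temperature. Nitrocefin was then added from an 800 uM solution, and hydrolysis was followed at 480 nm.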
NS1 inh: influenza NS1 inhibition. Potency, µM (series often up to 46.1 µM), inactives show top-dose activity, positive = more growth. 0.4% of 270,000 active. AID 2326; calls by dose curve; further: actives are rising curves; nearly all actives have a fitted effect of over 50% in size
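In this qHTS, NS1 from influenza A is expressed in budding yeast, where it slows growth. Cells are switched from glucose to 2% galactose medium (pH 6.0, -URA), treated with compound, and growth recovery is read at OD600.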
AmpC inh detg: blocks E. coli AmpC beta-lactamase in detergent assay | P00811 | AmpC hydrolysis of nitrocefin, absorbance 480 nm, 0.01% Triton | Potency, µM (titrated, usually from 114 µM), for inactives: top-dose activity change, negative = inhibition, most hits filed as inhibitors | 0.041% of 370,000 active;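 further: 0% = no-compound wells and -100% = no-enzyme wells; nearly all actives have a fitted effect of over 25% in size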
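20 mM phosphate pH 7.0 + 0.01% (detergent screen) or 0.0001% Triton X-100; 5.3 nM AmpC reagent; cpd preinc 15 min RT; nitrocefin (800 uM stock) to start; A480 q20 s × 4 min; Activity was normalised to no-enzyme and no-compound control wells.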
* hit, by the source's call; u = inconclusive; x = no result shown. In the library only some 1.4% were active in any assay of this set; here they are far more common. Unless noted, the call rests on the fitted dose curve; in most records, active means well fitted curve in the direction sought with a large enough effect; inconclusive means small, poorly fitted or top-dose-only effect, or another doubt; inactive means no such curve, though single readings can be large; an effect the other way counts as inactive or inconclusive. Potency means the concentration at half of the fitted maximal effect.

SMILES	SARS PLpro yeast	Giardia FBPA inh	AmpC no deterg	NS1 inh	AmpC inh detg
C#CCn1c(S(=O)(=O)Cc2ccccc2Cl)nc(-c2ccccc2)c1-c1ccccc1	-1%	-4%	4.5µM*	-2%	2%
CC1=CC(=O)C(C(C)C)=C/C1=N/OS(=O)(=O)c1ccccc1	-5%	20µM*	-22%	-101%	-1%
CCC1(CC)Cc2ccccc2-c2nc(NN)[nH]c(=O)c21	-1%	u	-32%	13%	8%
COc1ccc(NS(=O)(=O)c2cccc(C(=O)Nc3ccccc3C(=O)O)c2)cc1	2%	-10%	-26%	u	-5%
CC(Oc1ccccc1)C(=O)Nc1nnc2n1CCS2 (stereo not given)	x	x	x	x	-11%
COc1cc(/C=N/NC(=O)c2ccc3nc[nH]c3c2)cc(OC)c1OC	0%	1%	-28%	1%	-1%
O=C1C(O)=C(O)C(=O)C(O)=C1O	x	13µM*	x	x	x
Cc1nc(N2CCN(C(=O)c3cccs3)CC2)c2c3c(sc2n1)CCCC3	1%	12%	48%	-47%	35µM*
O=C(N/N=C\C=C\c1ccco1)C1COc2ccccc2O1 (stereo not given)	0%	u	-45%	3%	3%
CCc1ccc(/C=C/C(=O)c2cc(Br)ccc(=O)c2O)cc1	24%	u	28µM*	-157%	-7%
CC1=C(C(=O)NCc2ccccn2)C2(CCC(C)CC2)OC1=O (stereo not given)	1%	-11%	2.8µM*	-6%	u
O=C(NCc1ccco1)/C(=C/c1ccc(C(F)(F)F)cc1)c1nc2ccccc2[nH]1	5%	-30%	18µM*	u	-4%
Cc1ccccc1NC(=O)CSc1nc(N)c(C#N)c(-c2cccs2)c1C#N	0%	3%	-25%	-28%	-2%
O=[N+]([O-])C1=CC=C2C(=NC3(CCCCC3)N2O)C1=NCCO	-3%	7.1µM*	-16%	8%	-2%
Cc1ccc(-c2cc(C(=O)NCc3ccccc3Cl)c3ccccc3n2)cc1C	x	x	x	x	-4%
Cc1ccc(S(=O)(=O)c2cc3ccccc3oc2=Nc2ccc3c(c2)OCCO3)cc1	-11%	-5%	3.2µM*	-8%	-5%
CCC(C(=O)N1CCN(c2ccccc2)CC1)n1c(C)c2cnn(-c3ccccc3)c(=O)c2c1C (stereo not given)	x	x	x	x	18%
C/C(=N\NC(=O)c1ccccc1Cl)c1ccccn1	9%	u	-13%	-36%	-2%
COc1ccccc1C(=O)Nc1cccc2cccnc12	-20%	-8%	-21%	-63%	-1%
COc1ccc(OC)c2c1C(=O)C(Cl)=C(Cl)C2=O	-5%	1.3µM*	-3%	-83%	-5%
O=C(O)c1cccnc1Cl	-14%	11%	-14%	13%	-2%
O=C(O)c1cccc(-n2cccc2/C=C2/NC(=O)N(c3ccc(Cl)cc3)C2=O)c1	-3%	u	13µM*	x	-6%
CCC(c1nnnn1CC1CCCO1)N(CCN1CCOCC1)Cc1cc2cc(C)ccc2[nH]c1=O (stereo not given)	1%	-13%	45%	2.2µM*	5%
COc1cc2[nH]c3c(Cl)ncnc3c2cc1OC	-4%	-26%	-10%	-6%	1%
CC(=O)Nc1ccc(S(=O)(=O)N2CCN(CCC#N)CC2)cc1	0%	2%	45µM*	-7%	u
CCN(CC)S(=O)(=O)c1cccc(NC(=O)CN2C(=O)c3ccc([N+](=O)[O-])cc3C2=O)c1	9%	-8%	8.9µM*	-20%	u
Cc1cc(C)cc(NC(=O)CSc2nc3c(oc4ccccc43)c(=O)n2-c2ccccc2F)c1	x	x	x	x	1%
COc1ccccc1NC(=S)N(Cc1ccc(C)cc1)Cc1cccnc1	3%	-9%	-8%	x	3%
